# Laboratory results from paper PMC7862700, “An all-to-all approach to the identification of sequence-specific readers for epigenetic DNA modifications on cytosine”.
# Tests used:
# Test in all cases: DAPPL (digital affinity profiling via proximity ligation, sequencing); 10 mM Tris-HCl pH 7.5, 50 mM NaCl, 1 mM DTT, 4% glycerol, room temperature, 30 min; GST-TFs on glutathione beads, 16-mer random dsDNA library, 0.1% formaldehyde crosslink after washing; high values mean tight binding
# FEV = molecular target: T1, FEV (Homo sapiens, UniProt Q99581 1-238); conditions: protein: recombinant; tags: N-terminal GST; dsDNA, one strand shown
# T1 sequence: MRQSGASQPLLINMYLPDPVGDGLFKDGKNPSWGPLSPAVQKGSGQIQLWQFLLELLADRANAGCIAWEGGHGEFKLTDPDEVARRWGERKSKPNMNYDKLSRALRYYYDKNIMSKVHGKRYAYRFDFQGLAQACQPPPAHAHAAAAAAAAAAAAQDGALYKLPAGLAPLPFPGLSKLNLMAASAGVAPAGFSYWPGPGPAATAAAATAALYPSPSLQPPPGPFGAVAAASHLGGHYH
# How it was run: (§1)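 Beads coated with glutathione captured GST-fused human transcription factors that had been expressed in yeast, and the factors were then given DNA barcodes and pooled with a tag-only sample. The pools were incubated with 200 nmole of a random double-stranded 16-mer DNA library in Tris/NaCl/DTT/glycerol buffer for 30 min at room temperature, washed, crosslinked with 0.1% formaldehyde and proximity-ligated with BsaI/T4 ligase at 37 °C for 1 h. PCR amplification and Illumina NextSeq500 sequencing came last. Binding signal is each hexamer's read frequency for a factor divided by its frequency for the tag-only sample.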
# ETV5 = ETV5 (Homo sapiens, UniProt P41161 1-510); conditions: protein: recombinant; tags: N-terminal GST; dsDNA, one strand shown
# How it was run: as §1
# HSF1 = HSF1 (Homo sapiens, UniProt Q00613 1-529); conditions: protein: recombinant; tags: N-terminal GST; chain copies: 3; dsDNA, one strand shown
# How it was run: as §1
# SPIC = molecular target: T2, SPIC (Homo sapiens, UniProt Q8N5J4 1-248); conditions: protein: recombinant; tags: N-terminal GST; dsDNA, one strand shown
# T2 sequence: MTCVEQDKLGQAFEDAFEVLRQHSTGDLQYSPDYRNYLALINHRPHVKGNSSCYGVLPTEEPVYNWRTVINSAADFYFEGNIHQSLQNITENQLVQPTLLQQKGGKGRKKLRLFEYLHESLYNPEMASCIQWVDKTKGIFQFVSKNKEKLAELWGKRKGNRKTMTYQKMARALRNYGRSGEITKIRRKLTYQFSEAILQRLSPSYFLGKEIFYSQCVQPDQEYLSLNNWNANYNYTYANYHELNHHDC
# How it was run: as §1
# ELF4 = ELF4 (Homo sapiens, UniProt Q99607 1-663); conditions: protein: recombinant; tags: N-terminal GST; dsDNA, one strand shown
# How it was run: as §1
# ELK4 = molecular target: T3, ELK4 (Homo sapiens, UniProt P28324-2 1-405); conditions: protein: recombinant; tags: N-terminal GST; dsDNA, one strand shown
# T3 sequence: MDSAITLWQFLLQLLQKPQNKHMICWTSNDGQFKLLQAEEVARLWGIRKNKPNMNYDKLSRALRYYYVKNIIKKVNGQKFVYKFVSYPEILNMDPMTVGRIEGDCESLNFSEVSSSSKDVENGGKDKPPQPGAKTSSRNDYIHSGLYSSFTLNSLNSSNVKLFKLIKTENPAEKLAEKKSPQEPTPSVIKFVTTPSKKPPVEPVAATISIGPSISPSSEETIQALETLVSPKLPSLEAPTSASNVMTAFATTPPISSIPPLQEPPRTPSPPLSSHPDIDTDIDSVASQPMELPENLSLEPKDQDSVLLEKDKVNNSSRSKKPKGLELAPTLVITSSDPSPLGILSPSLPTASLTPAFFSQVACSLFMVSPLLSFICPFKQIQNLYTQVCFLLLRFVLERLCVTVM
# How it was run: as §1
# ETV2 = molecular target: T4, ETV2 (Homo sapiens, UniProt O00321 1-342); conditions: protein: recombinant; tags: N-terminal GST; dsDNA, one strand shown
# T4 sequence: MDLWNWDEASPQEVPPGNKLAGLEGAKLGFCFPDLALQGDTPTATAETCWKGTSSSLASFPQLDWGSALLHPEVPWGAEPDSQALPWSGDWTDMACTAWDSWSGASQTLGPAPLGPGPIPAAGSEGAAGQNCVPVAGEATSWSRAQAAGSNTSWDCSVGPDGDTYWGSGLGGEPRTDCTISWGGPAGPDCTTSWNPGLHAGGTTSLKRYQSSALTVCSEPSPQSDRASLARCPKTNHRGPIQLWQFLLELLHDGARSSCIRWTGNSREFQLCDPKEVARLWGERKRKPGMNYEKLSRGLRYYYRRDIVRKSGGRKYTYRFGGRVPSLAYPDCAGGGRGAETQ
# How it was run: as §1
# ELF3 = molecular target: T5, ELF3 (Homo sapiens, UniProt P78545 1-371); conditions: protein: recombinant; tags: N-terminal GST; dsDNA, one strand shown
# T5 sequence: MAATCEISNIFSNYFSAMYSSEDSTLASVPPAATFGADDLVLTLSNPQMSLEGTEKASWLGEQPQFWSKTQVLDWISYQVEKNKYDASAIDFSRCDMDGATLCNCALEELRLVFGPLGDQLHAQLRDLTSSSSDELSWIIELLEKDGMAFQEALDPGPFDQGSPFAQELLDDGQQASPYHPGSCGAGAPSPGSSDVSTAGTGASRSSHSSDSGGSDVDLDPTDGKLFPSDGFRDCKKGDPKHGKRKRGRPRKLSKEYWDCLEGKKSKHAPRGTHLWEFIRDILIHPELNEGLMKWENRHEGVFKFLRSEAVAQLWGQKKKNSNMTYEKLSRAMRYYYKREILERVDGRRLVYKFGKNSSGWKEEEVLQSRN
# How it was run: as §1
# CRX = CRX (Homo sapiens, UniProt O43186 1-299); conditions: protein: recombinant; tags: N-terminal GST; dsDNA, one strand shown
# How it was run: as §1
# ETV1 = ETV1 (Homo sapiens, UniProt P50549 1-477); conditions: protein: recombinant; tags: N-terminal GST; dsDNA, one strand shown
# How it was run: as §1
# ERF = molecular target: T6, ERF (Homo sapiens, UniProt P50548 1-548); conditions: protein: recombinant; tags: N-terminal GST; dsDNA, one strand shown
# T6 sequence: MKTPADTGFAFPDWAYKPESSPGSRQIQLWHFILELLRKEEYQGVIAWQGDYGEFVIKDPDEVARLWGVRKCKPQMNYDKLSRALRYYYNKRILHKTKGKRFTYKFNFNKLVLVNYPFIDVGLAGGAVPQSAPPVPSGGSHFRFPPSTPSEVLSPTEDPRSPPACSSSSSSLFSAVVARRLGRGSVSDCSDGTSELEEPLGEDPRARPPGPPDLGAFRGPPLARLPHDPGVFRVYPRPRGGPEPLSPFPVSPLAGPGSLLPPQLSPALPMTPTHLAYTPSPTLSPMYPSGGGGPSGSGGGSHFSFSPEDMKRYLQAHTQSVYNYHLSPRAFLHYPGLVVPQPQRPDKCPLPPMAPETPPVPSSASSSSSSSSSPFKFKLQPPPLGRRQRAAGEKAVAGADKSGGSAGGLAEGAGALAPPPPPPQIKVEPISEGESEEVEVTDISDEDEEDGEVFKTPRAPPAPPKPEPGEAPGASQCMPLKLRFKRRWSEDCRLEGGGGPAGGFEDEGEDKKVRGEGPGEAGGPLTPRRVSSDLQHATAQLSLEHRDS
# How it was run: as §1
# ETV3L = molecular target: T7, ETV3L (Homo sapiens, UniProt Q6ZN32 1-361); conditions: protein: recombinant; tags: N-terminal GST; dsDNA, one strand shown
# T7 sequence: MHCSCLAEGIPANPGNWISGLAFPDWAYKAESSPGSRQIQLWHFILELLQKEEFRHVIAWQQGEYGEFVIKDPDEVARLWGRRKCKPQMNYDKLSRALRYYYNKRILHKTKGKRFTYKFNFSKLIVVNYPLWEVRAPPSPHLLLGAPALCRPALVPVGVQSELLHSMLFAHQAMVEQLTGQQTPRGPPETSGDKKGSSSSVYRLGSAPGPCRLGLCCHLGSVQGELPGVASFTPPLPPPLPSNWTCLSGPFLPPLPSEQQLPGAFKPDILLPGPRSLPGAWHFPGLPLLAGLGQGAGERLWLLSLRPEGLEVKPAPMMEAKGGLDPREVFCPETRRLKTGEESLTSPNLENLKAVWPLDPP
# How it was run: as §1
# ETS2 = molecular target: T8, ETS2 (Homo sapiens, UniProt P15036 1-469); conditions: protein: recombinant; tags: N-terminal GST; dsDNA, one strand shown
# T8 sequence: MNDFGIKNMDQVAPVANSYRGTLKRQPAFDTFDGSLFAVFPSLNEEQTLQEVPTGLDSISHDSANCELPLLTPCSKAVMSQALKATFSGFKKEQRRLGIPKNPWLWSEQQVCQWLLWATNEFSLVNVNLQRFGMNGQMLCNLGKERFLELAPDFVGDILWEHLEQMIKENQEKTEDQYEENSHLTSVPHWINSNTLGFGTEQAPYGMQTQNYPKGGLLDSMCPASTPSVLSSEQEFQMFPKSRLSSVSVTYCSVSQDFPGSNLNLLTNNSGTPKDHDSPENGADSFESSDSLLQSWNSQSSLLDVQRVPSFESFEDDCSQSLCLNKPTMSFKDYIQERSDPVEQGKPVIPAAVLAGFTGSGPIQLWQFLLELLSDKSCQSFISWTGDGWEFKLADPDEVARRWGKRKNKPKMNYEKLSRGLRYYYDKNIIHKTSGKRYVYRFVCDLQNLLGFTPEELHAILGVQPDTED
# How it was run: as §1
# SPDEF = molecular target: T9, SPDEF (Homo sapiens, UniProt O95238 1-335); conditions: protein: recombinant; tags: N-terminal GST; dsDNA, one strand shown
# T9 sequence: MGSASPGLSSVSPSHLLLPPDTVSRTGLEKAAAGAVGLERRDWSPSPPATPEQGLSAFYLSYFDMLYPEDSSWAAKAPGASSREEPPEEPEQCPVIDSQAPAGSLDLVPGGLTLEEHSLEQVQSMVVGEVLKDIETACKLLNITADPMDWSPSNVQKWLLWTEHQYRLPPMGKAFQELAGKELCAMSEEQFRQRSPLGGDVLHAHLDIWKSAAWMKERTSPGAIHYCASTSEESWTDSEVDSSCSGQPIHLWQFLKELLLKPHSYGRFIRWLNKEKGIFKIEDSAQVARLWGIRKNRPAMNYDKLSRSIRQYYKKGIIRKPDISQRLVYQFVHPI
# How it was run: as §1
# ETV7 = molecular target: T10, ETV7 (Homo sapiens, UniProt Q9Y603 1-341); conditions: protein: recombinant; tags: N-terminal GST; dsDNA, one strand shown
# T10 sequence: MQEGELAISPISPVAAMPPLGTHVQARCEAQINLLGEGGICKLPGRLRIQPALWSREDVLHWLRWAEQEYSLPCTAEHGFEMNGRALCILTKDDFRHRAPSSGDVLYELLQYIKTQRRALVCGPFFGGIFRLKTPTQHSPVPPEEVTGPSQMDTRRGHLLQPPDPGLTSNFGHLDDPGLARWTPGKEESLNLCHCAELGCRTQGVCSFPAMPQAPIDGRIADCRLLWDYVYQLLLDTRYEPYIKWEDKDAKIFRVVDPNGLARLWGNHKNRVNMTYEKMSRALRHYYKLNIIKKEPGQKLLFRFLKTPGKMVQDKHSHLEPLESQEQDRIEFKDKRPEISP
# How it was run: as §1
# ELF5 = molecular target: T11, ELF5 (Homo sapiens, UniProt Q9UKW6-2 1-255); conditions: protein: recombinant; tags: N-terminal GST; dsDNA, one strand shown
# T11 sequence: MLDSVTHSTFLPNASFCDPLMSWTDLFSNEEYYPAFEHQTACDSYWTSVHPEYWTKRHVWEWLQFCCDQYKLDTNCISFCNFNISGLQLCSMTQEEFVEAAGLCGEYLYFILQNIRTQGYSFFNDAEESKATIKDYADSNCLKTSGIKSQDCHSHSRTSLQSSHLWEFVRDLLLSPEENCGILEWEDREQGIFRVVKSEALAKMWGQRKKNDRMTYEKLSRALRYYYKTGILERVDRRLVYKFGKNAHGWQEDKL
# How it was run: as §1
# ETV3 = molecular target: T12, ETV3 (Homo sapiens, UniProt P41162-2 1-143); conditions: protein: recombinant; tags: N-terminal GST; dsDNA, one strand shown
# T12 sequence: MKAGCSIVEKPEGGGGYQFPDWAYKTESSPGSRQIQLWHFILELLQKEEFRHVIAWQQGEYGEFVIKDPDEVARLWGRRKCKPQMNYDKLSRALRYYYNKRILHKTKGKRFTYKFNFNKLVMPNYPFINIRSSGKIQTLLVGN
# How it was run: as §1
# ETV6 = ETV6 (Homo sapiens, UniProt P41212 1-452); conditions: protein: recombinant; tags: N-terminal GST; dsDNA, one strand shown
# How it was run: as §1
# Sequence of ETV6 (P41212 whole entry): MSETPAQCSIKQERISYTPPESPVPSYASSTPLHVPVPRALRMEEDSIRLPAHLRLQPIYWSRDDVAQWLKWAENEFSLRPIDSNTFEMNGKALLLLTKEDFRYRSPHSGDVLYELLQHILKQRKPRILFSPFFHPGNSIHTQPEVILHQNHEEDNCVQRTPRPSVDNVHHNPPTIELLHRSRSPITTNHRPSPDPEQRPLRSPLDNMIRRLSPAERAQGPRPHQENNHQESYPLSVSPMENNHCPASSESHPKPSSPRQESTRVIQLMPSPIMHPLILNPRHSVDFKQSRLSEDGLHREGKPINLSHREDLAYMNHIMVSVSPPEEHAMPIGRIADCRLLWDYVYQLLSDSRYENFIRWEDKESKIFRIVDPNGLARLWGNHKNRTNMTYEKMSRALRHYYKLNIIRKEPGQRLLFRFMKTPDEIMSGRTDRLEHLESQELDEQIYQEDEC
# Sequence of HSF1 (Q00613 whole entry): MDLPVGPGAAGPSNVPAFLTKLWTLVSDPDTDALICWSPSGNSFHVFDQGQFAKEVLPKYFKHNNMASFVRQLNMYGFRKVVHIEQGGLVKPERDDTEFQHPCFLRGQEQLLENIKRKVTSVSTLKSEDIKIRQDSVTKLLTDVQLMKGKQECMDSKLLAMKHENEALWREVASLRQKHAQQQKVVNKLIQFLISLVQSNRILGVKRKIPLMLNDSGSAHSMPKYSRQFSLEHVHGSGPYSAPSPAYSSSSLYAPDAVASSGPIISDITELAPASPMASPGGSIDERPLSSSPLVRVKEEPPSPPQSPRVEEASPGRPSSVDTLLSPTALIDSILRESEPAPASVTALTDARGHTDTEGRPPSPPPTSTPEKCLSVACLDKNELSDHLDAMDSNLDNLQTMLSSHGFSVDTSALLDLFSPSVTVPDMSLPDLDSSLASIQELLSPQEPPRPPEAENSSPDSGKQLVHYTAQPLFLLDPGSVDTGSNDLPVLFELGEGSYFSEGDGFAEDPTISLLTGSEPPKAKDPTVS
# Sequence of ETV1 (P50549 whole entry): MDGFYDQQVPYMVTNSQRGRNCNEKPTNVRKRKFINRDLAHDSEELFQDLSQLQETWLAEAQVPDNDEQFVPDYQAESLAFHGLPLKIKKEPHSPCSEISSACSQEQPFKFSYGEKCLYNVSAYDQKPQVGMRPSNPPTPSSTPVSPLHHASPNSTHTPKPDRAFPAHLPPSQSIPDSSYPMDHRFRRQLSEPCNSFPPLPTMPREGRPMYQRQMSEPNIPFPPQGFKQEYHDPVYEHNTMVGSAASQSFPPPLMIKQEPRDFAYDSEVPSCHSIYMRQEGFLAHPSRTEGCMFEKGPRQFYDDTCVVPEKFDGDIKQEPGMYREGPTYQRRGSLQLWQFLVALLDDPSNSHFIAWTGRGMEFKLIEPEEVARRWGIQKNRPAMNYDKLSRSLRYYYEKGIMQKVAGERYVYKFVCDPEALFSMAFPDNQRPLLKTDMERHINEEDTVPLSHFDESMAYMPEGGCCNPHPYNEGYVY
# Sequence of ELF4 (Q99607 whole entry): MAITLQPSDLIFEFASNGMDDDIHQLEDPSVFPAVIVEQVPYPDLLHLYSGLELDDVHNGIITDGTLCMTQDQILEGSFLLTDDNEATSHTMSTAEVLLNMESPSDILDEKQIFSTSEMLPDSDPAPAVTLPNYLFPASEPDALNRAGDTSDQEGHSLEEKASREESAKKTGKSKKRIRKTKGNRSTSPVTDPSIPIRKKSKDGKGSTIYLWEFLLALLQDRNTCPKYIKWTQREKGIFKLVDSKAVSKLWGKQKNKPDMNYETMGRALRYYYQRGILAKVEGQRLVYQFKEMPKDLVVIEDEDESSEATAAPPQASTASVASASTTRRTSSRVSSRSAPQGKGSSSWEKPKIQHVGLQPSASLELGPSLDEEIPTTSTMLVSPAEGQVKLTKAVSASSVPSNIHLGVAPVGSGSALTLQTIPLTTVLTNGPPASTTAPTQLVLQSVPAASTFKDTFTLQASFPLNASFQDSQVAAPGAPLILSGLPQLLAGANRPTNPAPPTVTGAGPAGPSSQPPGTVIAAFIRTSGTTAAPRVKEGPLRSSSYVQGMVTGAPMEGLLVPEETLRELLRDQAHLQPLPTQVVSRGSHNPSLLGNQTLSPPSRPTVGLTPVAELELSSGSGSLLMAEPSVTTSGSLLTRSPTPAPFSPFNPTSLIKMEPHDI
# Sequence of ETV5 (P41161 whole entry): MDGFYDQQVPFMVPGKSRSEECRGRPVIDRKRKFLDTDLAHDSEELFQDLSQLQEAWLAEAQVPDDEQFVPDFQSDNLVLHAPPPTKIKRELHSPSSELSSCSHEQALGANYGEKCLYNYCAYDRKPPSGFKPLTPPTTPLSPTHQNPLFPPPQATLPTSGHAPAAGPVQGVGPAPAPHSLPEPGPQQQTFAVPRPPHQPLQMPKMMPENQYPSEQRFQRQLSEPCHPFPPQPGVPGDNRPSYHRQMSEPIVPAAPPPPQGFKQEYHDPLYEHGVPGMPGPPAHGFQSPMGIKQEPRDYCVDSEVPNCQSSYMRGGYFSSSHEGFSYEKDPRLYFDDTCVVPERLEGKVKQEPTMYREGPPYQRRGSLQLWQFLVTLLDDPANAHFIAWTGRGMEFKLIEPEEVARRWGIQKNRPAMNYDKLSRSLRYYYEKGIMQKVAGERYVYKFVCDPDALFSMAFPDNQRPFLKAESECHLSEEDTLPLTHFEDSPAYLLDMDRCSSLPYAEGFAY
# Sequence of CRX (O43186 whole entry): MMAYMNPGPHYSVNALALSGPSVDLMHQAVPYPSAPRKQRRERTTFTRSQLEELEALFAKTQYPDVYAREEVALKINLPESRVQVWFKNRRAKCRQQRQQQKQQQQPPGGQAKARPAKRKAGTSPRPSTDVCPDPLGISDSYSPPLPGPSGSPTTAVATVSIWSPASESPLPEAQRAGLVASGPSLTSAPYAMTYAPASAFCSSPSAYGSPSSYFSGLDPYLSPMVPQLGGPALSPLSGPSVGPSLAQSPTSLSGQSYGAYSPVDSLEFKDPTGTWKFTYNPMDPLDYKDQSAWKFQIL
sequence,measurement,setting,value
GCGACT,binding signal,FEV,"1.31 fold enrichment (6-mer frequency, TF over GST control)"
same,binding signal,ETV5,"1.28 fold enrichment (6-mer frequency, TF over GST control)"
same,binding signal,HSF1,"1.11 fold enrichment (6-mer frequency, TF over GST control)"
same,binding signal,SPIC,"1.28 fold enrichment (6-mer frequency, TF over GST control)"
same,binding signal,ELF4,"1.13 fold enrichment (6-mer frequency, TF over GST control)"
same,binding signal,ELK4,"1.28 fold enrichment (6-mer frequency, TF over GST control)"
same,binding signal,ETV2,"1.55 fold enrichment (6-mer frequency, TF over GST control)"
same,binding signal,ELF3,"1.05 fold enrichment (6-mer frequency, TF over GST control)"
same,binding signal,CRX,"1.14 fold enrichment (6-mer frequency, TF over GST control)"
same,binding signal,ETV1,"1.22 fold enrichment (6-mer frequency, TF over GST control)"
same,binding signal,ERF,"1.43 fold enrichment (6-mer frequency, TF over GST control)"
same,binding signal,ETV3L,"1.17 fold enrichment (6-mer frequency, TF over GST control)"
same,binding signal,ETS2,"1.15 fold enrichment (6-mer frequency, TF over GST control)"
same,binding signal,SPDEF,"1.13 fold enrichment (6-mer frequency, TF over GST control)"
same,binding signal,ETV7,"1.14 fold enrichment (6-mer frequency, TF over GST control)"
same,binding signal,ELF5,"1.3 fold enrichment (6-mer frequency, TF over GST control)"
same,binding signal,ETV3,"1.14 fold enrichment (6-mer frequency, TF over GST control)"
same,binding signal,ETV6,"1.16 fold enrichment (6-mer frequency, TF over GST control)"
